Assay results taken from article PMC7862700, “An all-to-all approach to the identification of sequence-specific readers for epigenetic DNA modifications on cytosine”.

Experiments:
Assay in all cases: DAPPL (digital affinity profiling via proximity ligation, sequencing); 10 mM Tris-HCl pH 7.5, 50 mM NaCl, 1 mM DTT, 4% glycerol, room temperature, 30 min; GST-TFs on glutathione beads, 16-mer random dsDNA library, 0.1% formaldehyde crosslink after washing; high values mean tight binding
FLI1 = target: T1, FLI1 (Homo sapiens, UniProt Q01543 1-452); details: protein: recombinant; tags: N-terminal GST; dsDNA, one strand shown
T1 sequence: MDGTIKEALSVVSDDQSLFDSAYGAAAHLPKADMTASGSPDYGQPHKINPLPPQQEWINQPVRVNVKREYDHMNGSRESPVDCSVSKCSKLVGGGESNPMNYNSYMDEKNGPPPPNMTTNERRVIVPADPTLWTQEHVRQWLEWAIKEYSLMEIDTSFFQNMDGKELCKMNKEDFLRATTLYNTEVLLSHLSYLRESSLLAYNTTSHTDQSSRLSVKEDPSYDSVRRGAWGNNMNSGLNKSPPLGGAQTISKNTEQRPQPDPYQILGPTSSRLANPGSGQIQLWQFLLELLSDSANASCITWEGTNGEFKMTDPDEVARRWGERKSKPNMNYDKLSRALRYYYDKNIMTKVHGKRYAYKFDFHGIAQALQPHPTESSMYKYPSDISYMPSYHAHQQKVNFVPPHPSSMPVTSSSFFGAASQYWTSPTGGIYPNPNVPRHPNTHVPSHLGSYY
Outline: (§1)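 Human transcription factors fused to GST were expressed in yeast, captured on glutathione beads, given DNA barcodes and pooled with a GST-only negative control. Pools were incubated with 200 nmole of a 16-mer random double-stranded DNA library in Tris/NaCl/DTT/glycerol buffer at room temperature for 30 min. They were then washed, crosslinked with 0.1% formaldehyde, proximity-ligated (BsaI/T4 ligase, 1 h, 37 °C), PCR-amplified and sequenced on an Illumina NextSeq500. Binding signal is each 6-mer's read frequency for a factor divided by its frequency for the GST control.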

ELK1 = target: T2, ELK1 (Homo sapiens, UniProt P19419 1-428); details: protein: recombinant; tags: N-terminal GST; dsDNA, one strand shown
T2 sequence: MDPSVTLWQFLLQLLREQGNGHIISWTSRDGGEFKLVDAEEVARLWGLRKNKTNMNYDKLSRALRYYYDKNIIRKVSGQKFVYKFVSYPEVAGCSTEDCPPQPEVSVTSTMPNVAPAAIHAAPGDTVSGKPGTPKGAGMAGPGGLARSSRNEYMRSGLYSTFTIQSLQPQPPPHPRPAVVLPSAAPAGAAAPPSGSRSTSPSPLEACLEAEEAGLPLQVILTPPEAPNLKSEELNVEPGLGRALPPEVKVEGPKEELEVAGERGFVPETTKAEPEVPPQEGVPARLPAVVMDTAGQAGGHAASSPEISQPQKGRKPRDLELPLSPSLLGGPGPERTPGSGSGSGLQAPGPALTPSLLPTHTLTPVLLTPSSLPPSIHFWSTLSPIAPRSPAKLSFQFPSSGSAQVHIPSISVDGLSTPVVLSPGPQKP
Outline: as §1

GABPA = target: T3, GABPA (Homo sapiens, UniProt Q06546 1-454); details: protein: recombinant; tags: N-terminal GST; dsDNA, one strand shown
T3 sequence: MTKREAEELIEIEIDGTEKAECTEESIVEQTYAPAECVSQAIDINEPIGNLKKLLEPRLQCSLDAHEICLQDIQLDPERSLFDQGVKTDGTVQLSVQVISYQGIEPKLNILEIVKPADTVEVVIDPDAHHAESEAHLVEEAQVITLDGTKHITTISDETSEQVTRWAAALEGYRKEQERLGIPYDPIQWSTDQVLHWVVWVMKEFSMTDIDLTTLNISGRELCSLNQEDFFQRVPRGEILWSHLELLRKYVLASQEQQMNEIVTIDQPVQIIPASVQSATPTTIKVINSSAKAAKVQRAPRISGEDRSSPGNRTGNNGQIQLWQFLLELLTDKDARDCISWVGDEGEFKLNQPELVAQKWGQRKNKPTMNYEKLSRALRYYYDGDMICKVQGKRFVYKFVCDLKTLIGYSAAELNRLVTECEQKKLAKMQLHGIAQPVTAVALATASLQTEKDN
Outline: as §1

ERG = target: T4, ERG (Homo sapiens, UniProt P11308 1-479); details: protein: recombinant; tags: N-terminal GST; dsDNA, one strand shown
T4 sequence: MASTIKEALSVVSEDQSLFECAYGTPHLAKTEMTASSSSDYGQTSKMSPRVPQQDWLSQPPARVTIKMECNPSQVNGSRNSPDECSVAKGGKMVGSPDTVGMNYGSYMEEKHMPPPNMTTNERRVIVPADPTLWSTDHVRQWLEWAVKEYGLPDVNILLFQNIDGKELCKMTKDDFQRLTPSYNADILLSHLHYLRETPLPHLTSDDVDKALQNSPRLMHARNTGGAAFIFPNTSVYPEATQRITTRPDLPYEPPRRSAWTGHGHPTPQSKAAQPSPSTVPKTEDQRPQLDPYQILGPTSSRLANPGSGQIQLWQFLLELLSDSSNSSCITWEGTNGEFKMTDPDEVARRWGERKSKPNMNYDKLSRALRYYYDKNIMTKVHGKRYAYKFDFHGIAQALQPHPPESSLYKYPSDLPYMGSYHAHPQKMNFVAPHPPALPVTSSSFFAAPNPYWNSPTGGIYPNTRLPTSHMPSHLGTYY
Outline: as §1

ELF1 = ELF1 (Homo sapiens, UniProt P32519 1-619); details: protein: recombinant; tags: N-terminal GST; dsDNA, one strand shown
Outline: as §1

EHF = target: T5, EHF (Homo sapiens, UniProt Q9NZC4 1-300); details: protein: recombinant; tags: N-terminal GST; dsDNA, one strand shown
T5 sequence: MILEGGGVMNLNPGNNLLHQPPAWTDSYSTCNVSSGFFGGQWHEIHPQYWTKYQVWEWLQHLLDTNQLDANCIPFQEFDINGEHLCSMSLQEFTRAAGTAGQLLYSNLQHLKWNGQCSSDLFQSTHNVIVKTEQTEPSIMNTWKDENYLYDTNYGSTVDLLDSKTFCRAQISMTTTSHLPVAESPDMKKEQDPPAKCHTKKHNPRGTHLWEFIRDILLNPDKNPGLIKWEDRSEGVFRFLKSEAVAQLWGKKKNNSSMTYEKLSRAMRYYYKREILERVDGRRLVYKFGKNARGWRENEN
Outline: as §1

SPI1 = SPI1 (Homo sapiens, UniProt P17947 1-270); details: protein: recombinant; tags: N-terminal GST; dsDNA, one strand shown
Outline: as §1

SPIB = SPIB (Homo sapiens, UniProt Q01892 1-262); details: protein: recombinant; tags: N-terminal GST; dsDNA, one strand shown
Outline: as §1

ELK3 = target: T6, ELK3 (Homo sapiens, UniProt P41970 1-407); details: protein: recombinant; tags: N-terminal GST; dsDNA, one strand shown
T6 sequence: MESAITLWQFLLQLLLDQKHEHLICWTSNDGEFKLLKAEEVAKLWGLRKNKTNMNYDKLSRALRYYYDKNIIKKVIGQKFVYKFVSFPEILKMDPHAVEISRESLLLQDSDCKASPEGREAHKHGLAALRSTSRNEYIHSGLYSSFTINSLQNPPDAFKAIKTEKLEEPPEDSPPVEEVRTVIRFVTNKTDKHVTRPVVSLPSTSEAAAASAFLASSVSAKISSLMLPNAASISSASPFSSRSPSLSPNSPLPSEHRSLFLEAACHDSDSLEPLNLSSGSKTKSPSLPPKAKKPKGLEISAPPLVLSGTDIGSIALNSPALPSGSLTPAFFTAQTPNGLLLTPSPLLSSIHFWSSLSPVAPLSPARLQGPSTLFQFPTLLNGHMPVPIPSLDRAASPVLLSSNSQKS
Outline: as §1

FEV = target: T7, FEV (Homo sapiens, UniProt Q99581 1-238); details: protein: recombinant; tags: N-terminal GST; dsDNA, one strand shown
T7 sequence: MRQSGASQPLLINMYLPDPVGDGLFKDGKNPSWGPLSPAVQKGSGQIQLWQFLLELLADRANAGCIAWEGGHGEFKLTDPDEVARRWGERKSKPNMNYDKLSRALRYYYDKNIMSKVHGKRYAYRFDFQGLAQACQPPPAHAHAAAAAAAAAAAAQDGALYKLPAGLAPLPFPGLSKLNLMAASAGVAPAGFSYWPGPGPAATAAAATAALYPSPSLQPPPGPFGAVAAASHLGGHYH
Outline: as §1

ETV5 = ETV5 (Homo sapiens, UniProt P41161 1-510); details: protein: recombinant; tags: N-terminal GST; dsDNA, one strand shown
Outline: as §1

HSF1 = HSF1 (Homo sapiens, UniProt Q00613 1-529); details: protein: recombinant; tags: N-terminal GST; chain copies: 3; dsDNA, one strand shown
Outline: as §1

SPIC = target: T8, SPIC (Homo sapiens, UniProt Q8N5J4 1-248); details: protein: recombinant; tags: N-terminal GST; dsDNA, one strand shown
T8 sequence: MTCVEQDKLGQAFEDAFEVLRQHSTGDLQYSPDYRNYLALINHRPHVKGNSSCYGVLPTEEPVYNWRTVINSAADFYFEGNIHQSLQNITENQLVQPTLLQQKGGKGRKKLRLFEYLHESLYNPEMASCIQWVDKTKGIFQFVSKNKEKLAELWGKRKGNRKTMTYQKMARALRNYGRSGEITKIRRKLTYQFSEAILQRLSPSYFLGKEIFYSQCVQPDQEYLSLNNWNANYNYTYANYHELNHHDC
Outline: as §1

ELF4 = ELF4 (Homo sapiens, UniProt Q99607 1-663); details: protein: recombinant; tags: N-terminal GST; dsDNA, one strand shown
Outline: as §1

ELK4 = target: T9, ELK4 (Homo sapiens, UniProt P28324-2 1-405); details: protein: recombinant; tags: N-terminal GST; dsDNA, one strand shown
T9 sequence: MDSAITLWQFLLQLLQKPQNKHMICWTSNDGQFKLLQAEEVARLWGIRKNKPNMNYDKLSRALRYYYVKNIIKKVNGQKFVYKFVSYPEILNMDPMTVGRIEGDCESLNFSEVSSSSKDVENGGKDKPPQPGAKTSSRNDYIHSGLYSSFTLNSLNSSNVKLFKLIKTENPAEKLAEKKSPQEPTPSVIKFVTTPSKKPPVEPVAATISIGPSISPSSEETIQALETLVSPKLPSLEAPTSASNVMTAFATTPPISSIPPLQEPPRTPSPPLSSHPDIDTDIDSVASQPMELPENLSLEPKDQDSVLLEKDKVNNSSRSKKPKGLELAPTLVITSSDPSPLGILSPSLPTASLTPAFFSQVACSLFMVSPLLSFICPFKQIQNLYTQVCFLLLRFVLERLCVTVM
Outline: as §1

ETV2 = target: T10, ETV2 (Homo sapiens, UniProt O00321 1-342); details: protein: recombinant; tags: N-terminal GST; dsDNA, one strand shown
T10 sequence: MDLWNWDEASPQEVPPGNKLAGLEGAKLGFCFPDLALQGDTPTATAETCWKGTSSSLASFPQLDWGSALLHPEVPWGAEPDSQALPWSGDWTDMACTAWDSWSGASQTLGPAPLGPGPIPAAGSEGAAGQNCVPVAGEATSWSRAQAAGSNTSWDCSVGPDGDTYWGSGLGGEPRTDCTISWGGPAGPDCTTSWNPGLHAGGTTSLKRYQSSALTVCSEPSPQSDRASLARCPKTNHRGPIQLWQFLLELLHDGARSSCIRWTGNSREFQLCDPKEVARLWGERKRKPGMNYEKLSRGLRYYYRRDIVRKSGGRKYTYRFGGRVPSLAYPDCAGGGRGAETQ
Outline: as §1

ELF3 = target: T11, ELF3 (Homo sapiens, UniProt P78545 1-371); details: protein: recombinant; tags: N-terminal GST; dsDNA, one strand shown
T11 sequence: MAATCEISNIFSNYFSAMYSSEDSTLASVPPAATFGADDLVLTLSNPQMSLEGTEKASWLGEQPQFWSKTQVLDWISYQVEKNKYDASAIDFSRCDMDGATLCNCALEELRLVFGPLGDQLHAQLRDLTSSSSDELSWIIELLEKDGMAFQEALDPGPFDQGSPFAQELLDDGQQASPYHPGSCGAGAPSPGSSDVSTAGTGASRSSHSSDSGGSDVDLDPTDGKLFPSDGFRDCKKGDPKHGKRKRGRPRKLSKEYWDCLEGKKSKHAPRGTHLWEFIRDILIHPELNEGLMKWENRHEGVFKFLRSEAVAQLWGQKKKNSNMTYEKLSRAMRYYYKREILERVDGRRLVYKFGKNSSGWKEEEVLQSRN
Outline: as §1

CRX = CRX (Homo sapiens, UniProt O43186 1-299); details: protein: recombinant; tags: N-terminal GST; dsDNA, one strand shown
Outline: as §1

ETV1 = ETV1 (Homo sapiens, UniProt P50549 1-477); details: protein: recombinant; tags: N-terminal GST; dsDNA, one strand shown
Outline: as §1

SPIB, sequence (Q01892 whole entry): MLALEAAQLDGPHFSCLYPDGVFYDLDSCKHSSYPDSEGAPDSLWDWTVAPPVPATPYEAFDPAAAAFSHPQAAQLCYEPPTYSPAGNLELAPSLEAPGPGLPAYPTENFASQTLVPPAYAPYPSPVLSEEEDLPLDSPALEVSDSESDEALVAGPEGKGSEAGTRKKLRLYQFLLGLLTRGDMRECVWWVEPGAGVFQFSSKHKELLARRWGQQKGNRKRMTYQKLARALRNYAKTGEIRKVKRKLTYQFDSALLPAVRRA
CRX, sequence (O43186 whole entry): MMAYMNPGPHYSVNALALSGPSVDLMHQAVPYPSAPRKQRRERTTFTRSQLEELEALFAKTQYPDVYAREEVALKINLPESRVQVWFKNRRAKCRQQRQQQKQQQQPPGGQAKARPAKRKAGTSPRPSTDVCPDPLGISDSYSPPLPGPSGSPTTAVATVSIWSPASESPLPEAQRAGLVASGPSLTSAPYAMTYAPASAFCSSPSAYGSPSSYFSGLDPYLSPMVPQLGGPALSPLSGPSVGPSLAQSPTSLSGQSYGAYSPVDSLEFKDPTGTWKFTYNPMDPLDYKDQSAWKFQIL
ELF1, sequence (P32519 whole entry): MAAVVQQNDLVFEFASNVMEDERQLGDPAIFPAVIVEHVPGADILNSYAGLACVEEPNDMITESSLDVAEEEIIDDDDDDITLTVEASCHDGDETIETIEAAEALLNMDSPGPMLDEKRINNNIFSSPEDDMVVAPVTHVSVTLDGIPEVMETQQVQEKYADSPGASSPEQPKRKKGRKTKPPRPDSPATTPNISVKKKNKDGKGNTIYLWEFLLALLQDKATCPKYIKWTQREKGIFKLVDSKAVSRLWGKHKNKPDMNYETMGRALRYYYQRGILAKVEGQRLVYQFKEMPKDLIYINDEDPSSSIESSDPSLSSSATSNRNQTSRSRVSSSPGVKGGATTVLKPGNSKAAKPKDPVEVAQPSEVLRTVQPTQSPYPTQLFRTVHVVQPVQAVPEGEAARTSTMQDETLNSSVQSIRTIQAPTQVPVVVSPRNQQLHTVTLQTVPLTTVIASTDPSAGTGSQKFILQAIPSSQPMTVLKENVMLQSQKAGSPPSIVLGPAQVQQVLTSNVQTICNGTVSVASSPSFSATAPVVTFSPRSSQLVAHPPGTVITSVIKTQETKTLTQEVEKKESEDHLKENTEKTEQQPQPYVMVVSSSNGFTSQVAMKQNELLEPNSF
ELF4, sequence (Q99607 whole entry): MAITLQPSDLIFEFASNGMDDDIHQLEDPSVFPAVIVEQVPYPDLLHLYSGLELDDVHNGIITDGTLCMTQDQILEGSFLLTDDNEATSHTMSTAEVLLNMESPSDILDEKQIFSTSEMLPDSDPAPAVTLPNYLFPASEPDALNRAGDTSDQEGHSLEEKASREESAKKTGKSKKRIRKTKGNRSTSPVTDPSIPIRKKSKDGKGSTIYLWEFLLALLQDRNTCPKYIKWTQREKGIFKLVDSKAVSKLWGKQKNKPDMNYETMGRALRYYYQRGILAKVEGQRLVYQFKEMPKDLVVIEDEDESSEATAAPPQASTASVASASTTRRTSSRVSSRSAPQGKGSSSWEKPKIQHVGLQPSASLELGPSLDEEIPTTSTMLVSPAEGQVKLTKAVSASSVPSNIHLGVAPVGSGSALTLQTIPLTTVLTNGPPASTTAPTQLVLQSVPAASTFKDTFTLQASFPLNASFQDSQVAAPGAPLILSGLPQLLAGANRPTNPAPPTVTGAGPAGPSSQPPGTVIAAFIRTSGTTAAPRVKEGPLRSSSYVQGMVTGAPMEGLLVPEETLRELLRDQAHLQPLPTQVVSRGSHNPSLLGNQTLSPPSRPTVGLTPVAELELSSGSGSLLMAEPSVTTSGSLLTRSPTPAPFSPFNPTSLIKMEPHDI
ETV1, sequence (P50549 whole entry): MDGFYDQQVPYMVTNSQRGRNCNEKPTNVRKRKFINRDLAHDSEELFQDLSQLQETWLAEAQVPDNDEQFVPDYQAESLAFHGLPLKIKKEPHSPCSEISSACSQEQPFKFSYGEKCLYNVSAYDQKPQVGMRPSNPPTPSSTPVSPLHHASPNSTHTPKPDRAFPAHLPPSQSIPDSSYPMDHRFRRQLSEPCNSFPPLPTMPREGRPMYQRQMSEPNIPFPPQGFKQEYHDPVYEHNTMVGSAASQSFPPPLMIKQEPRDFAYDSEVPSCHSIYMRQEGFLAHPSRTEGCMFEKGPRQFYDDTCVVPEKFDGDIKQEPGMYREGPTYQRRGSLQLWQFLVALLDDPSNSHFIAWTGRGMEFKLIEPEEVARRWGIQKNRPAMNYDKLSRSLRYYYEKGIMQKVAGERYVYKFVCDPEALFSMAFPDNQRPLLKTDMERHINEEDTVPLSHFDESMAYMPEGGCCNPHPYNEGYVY
ETV5, sequence (P41161 whole entry): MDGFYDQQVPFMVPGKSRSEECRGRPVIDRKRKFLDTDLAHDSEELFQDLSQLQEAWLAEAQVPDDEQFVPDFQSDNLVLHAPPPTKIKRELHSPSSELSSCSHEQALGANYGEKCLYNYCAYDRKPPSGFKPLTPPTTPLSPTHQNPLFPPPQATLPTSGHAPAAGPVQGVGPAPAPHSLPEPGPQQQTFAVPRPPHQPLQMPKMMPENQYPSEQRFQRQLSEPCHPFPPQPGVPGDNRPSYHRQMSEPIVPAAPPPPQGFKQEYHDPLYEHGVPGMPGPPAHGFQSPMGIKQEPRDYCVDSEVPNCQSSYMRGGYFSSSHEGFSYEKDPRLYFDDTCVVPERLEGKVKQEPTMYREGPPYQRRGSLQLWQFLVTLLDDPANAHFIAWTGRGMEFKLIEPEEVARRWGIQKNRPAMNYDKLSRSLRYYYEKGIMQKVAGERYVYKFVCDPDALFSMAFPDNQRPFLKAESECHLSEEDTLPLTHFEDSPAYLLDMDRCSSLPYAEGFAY
HSF1, sequence (Q00613 whole entry): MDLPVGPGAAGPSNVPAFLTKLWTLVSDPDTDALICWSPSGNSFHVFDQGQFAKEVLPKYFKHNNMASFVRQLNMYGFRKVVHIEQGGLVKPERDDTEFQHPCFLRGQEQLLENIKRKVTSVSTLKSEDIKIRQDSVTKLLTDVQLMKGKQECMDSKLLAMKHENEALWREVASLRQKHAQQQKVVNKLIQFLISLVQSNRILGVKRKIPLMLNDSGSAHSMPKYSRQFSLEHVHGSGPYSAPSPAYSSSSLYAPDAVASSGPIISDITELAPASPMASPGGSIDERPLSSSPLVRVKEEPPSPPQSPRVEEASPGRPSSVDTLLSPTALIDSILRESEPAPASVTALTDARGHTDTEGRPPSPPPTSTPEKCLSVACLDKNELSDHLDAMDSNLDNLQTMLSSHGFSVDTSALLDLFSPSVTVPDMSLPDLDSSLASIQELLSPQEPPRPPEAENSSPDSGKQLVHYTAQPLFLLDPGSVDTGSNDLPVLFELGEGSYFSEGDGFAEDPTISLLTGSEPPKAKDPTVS

CCCTCG
binding signal (FLI1): 1.23 fold enrichment (6-mer frequency, TF over GST control) | binding signal (ELK1): 1.34 fold enrichment (6-mer frequency, TF over GST control) | binding signal (GABPA): 1.38 fold enrichment (6-mer frequency, TF over GST control) | binding signal (ERG): 1.14 fold enrichment (6-mer frequency, TF over GST control) | binding signal (ELF1): 1.34 fold enrichment (6-mer frequency, TF over GST control) | binding signal (EHF): 1.24 fold enrichment (6-mer frequency, TF over GST control) | binding signal (SPI1): 1.23 fold enrichment (6-mer frequency, TF over GST control) | binding signal (SPIB): 1.34 fold enrichment (6-mer frequency, TF over GST control) | binding signal (ELK3): 1.15 fold enrichment (6-mer frequency, TF over GST control) | binding signal (FEV): 1.19 fold enrichment (6-mer frequency, TF over GST control) | binding signal (ETV5): 1.19 fold enrichment (6-mer frequency, TF over GST control) | binding signal (HSF1): 1.22 fold enrichment (6-mer frequency, TF over GST control) | binding signal (SPIC): 1.25 fold enrichment (6-mer frequency, TF over GST control) | binding signal (ELF4): 1.36 fold enrichment (6-mer frequency, TF over GST control) | binding signal (ELK4): 1.36 fold enrichment (6-mer frequency, TF over GST control) | binding signal (ETV2): 1.25 fold enrichment (6-mer frequency, TF over GST control) | binding signal (ELF3): 1.17 fold enrichment (6-mer frequency, TF over GST control) | binding signal (CRX): 1.06 fold enrichment (6-mer frequency, TF over GST control) | binding signal (ETV1): 1.25 fold enrichment (6-mer frequency, TF over GST control)
